Active and inactive are the calls of the source. The call rests on the fitted dose curve; in most records, active means well fitted curve in the direction sought with a large enough effect; inconclusive means small, poorly fitted or top-dose-only effect, or another doubt; inactive means no such curve, though single readings can be large; an effect the other way counts as inactive or inconclusive.

Tested on in one experiment: not listed separately
Put plainly: Validation qHTS assay for inhibitors of Activation Induced Cytidine Deaminase (AID): UDG Counterscreen signal (AID 1347427). Further: 0% is about no effect. The following applies: biochemical UDG counterscreen, fluorescence signal; series mostly up to 115 µM; activity, negative = inhibition: at the top concentration. The procedure, abridged:
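Fluorescence at 560 nm excitation, 665 nm emission reports UDG signal after 250 mM NaOH (2x) addition and 30 min. Enzymes (AID 1 uM, UDG 2 U/mL, at 4/3x) preincubated 10 min with compound, then 4 h with 4x 250 nM DJC20/DJC23 substrate at room temperature.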
(In general: Quantitative high-throughput screening tests each substance at several concentrations.)
In the case of `C[C@H](N)CN1CCc2ccc(Br)cc21`, the “activity, negative = inhibition” value is 12.2% (inactive). As to `COc1ccc2c(c1O)-c1cccc3c1[C@@H](C2)N(C)CC3`, the “activity, negative = inhibition” value is 11% (inactive).

Regarding `CCCN(CCC)[C@@H]1CCc2cccc(O)c2C1`, the “activity, negative = inhibition” value is -6.06% (inactive). For the compound `c1ccc2c(N3CCNCC3)cccc2c1`, the “activity, negative = inhibition” value is -8.77% (inactive). In the case of `Oc1ccc2c3c1O[C@H]1c4[nH]c5ccccc5c4C[C@@]4(O)C(C2)N(CC2CC2)CCC314` (stereo partly drawn), the “activity, negative = inhibition” value was -0.911% (inactive). As to `N#C/C(=C/c1ccc(O)c(O)c1)C(N)=S`, the “activity, negative = inhibition” value is 5.58% (inactive). As for `Nc1ccc(CCN2CCN(c3cccc(C(F)(F)F)c3)CC2)cc1`, the “activity, negative = inhibition” value is -4.84% (inactive). Still for that read-out and setting: under `C[N+](C)(C)CC#CCN1CCCC1=O` stands -9.26% (inactive); under `CCCN(CCC)C1CCc2cccc(O)c2C1` (stereo not drawn), 13.5% (inactive); under `COc1ccc2c(c1)C13CCCCC1C(C2)N(C)CC3` (stereo not drawn), 10.3% (inactive).

Regarding `CN1CC[C@@]2(C)c3cc(OC(=O)Nc4ccccc4)ccc3N(C)[C@@H]12`, the “activity, negative = inhibition” value is -6.84% (inactive). With `NC(=O)CI`, the “activity, negative = inhibition” value was 11% (inactive).

As for `CN1C2CCC1CC(OC(c1ccccc1)c1ccccc1N)C2` (stereo not drawn), the “activity, negative = inhibition” value is 6.14% (inactive). On the same count and under the same terms, in the case of `CCNC(=O)[C@H]1O[C@@H](n2cnc3c(N)ncnc32)[C@H](O)[C@@H]1O` it was 3.22% (inactive); in that of `CCCn1c(=O)c2[nH]c(C3CCCC3)nc2n(CCCOC(=O)c2ccc(S(=O)(=O)F)cc2)c1=O`, 11.3% (inactive). Turning to `C=CCN1CCC23c4c5ccc(O)c4O[C@H]2C(=O)CC[C@@]3(O)C1C5` (stereo partly drawn), the “activity, negative = inhibition” value was 13.1% (inactive). Still for that read-out and setting: under `C[C@@H]1O[C@@H](O[C@H]2C[C@@H](O)[C@]3(CO)[C@@H]4C(CC[C@]3(O)C2)[C@@]2(O)CC[C@H]([C@@H]3COC(=O)C3)[C@@]2(C)C[C@H]4O)[C@H](O)[C@H](O)[C@H]1O` (stereo partly drawn) stands 10.2% (inactive).

Another experiment deals with Single-stranded DNA cytosine deaminase (Homo sapiens) (UniProt Q9GZX7). Put plainly: Validation qHTS assay for inhibitors of Activation Induced Cytidine Deaminase (AID): AID signal (AID 1347429). Further: on the % scale 0 is the no-effect control and ±100 the full control effect. The conditions noted are these: Recombinant AID, FRET ssDNA deamination with UDG, fluorescence; series mostly up to 115 µM; activity change, negative = inhibition: at the top concentration. The procedure, abridged: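 Steps: dispense AID with UDG; pin-transfer compound up to 114 uM final; add DJC20/DJC23 substrate and hold 4 hr at room temperature; add NaOH, hold 30 min; read FRET signal (540/590 nm).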
Single-stranded DNA cytosine deaminase (Homo sapiens), sequence (Q9GZX7 whole entry, looked up): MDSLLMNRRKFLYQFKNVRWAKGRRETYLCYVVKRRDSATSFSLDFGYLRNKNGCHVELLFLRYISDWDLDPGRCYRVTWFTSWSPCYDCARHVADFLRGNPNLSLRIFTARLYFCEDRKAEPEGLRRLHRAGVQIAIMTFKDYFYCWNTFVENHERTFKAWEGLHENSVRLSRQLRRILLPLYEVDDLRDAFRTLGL
In the case of `CCCC[N+]1(C)C2CC(OC(=O)[C@H](CO)c3ccccc3)CC1C1OC12` (stereo partly drawn), the “activity change, negative = inhibition” value is 8.94% (inactive). For the compound `NCC(O)c1cc(O)c(O)cc1F` (stereo not drawn), the “activity change, negative = inhibition” value is 27.7% (inactive). For the compound `C[C@H](N)CN1CCc2ccc(Br)cc21`, the “activity change, negative = inhibition” value is 38.8% (inactive). On the same count and under the same terms, in the case of `COc1ccc2c(c1O)-c1cccc3c1[C@@H](C2)N(C)CC3` it was 87.5% (inactive).

Regarding `CP(=O)(O)C1=CCNCC1`, the “activity change, negative = inhibition” value is 8.06% (inactive). For `CCCN(CCC)[C@H]1CCc2c(F)ccc(O)c2C1`, the “activity change, negative = inhibition” value is 106% (inactive). Same read-out and setting: under `CCCN(CCC)[C@@H]1CCc2cccc(O)c2C1` stands 37.9% (inactive); under `c1ccc2c(N3CCNCC3)cccc2c1`, -5.39% (inactive); under `Oc1ccc2c3c1O[C@H]1c4[nH]c5ccccc5c4C[C@@]4(O)C(C2)N(CC2CC2)CCC314` (stereo partly drawn), 12.5% (inactive). The same measure, in the same setting: under `N#C/C(=C/c1ccc(O)c(O)c1)C(N)=S` stands 12.1% (inactive). Turning to `Nc1ccc(CCN2CCN(c3cccc(C(F)(F)F)c3)CC2)cc1`, the “activity change, negative = inhibition” value was 35.6% (inactive). Turning to `NCCCP(=O)(O)O`, the “activity change, negative = inhibition” value is 0.891% (inactive). Consider `C[N+](C)(C)CC#CCN1CCCC1=O`, for which the “activity change, negative = inhibition” value is -3.21% (inactive). On to `CCCN(CCC)C1CCc2cccc(O)c2C1` (stereo not drawn), for which the “activity change, negative = inhibition” value was 19.7% (inactive). Consider `CCCN1CCc2cc(O)cc3c2[C@H]1Cc1ccc(O)c(O)c1-3`, for which the “activity change, negative = inhibition” value was 39.1% (inactive).

With `COc1ccc2c(c1)C13CCCCC1C(C2)N(C)CC3` (stereo not drawn), the “activity change, negative = inhibition” value was 12.5% (inactive).

For the compound `CN1CC[C@@]2(C)c3cc(OC(=O)Nc4ccccc4)ccc3N(C)[C@@H]12`, the “activity change, negative = inhibition” value is -7.6% (inactive). On the same count and under the same terms, under `CC(=O)NBr` stands 3.73% (inactive). Take `NC(=O)CI`: the “activity change, negative = inhibition” value was 23.9% (inactive). As to `CN1C2CCC1CC(OC(c1ccccc1)c1ccccc1N)C2` (stereo not drawn), the “activity change, negative = inhibition” value was 13.7% (inactive). The same measure, in the same setting: under `Cc1sc2ccccc2c1CC1=NCCN1` stands 22.1% (inactive); under `CCNC(=O)[C@H]1O[C@@H](n2cnc3c(N)ncnc32)[C@H](O)[C@@H]1O`, 9.63% (inactive); under `CCCn1c(=O)c2[nH]c(C3CCCC3)nc2n(CCCOC(=O)c2ccc(S(=O)(=O)F)cc2)c1=O`, 28.8% (inactive). On to `COC(=O)N1CCN(C(=O)Cc2ccc(Cl)c(Cl)c2)C(CN2CCCC2)C1` (stereo not drawn), for which the “activity change, negative = inhibition” value is 24.9% (inactive).

Consider `COc1ccc2[nH]c3c(c2c1)CCNC3`, for which the “activity change, negative = inhibition” value was 40.8% (inactive). As for `Clc1ccc(N2CC3CCC(C2)N3)nn1`, the “activity change, negative = inhibition” value is 111% (inactive). Regarding `N[C@@H](Cn1oc(=O)[nH]c1=O)C(=O)O`, the “activity change, negative = inhibition” value was -1.55% (inactive). With `NNC(=O)c1ccc(O)cc1`, the “activity change, negative = inhibition” value is 16.3% (inactive). Take `CN(C(=O)Cc1ccc(Cl)c(Cl)c1)C(CN1CCCC1)c1cccc(OCC(=O)O)c1` (stereo not drawn): the “activity change, negative = inhibition” value is 11% (inactive).

For `C=CCN1CCC23c4c5ccc(O)c4O[C@H]2C(=O)CC[C@@]3(O)C1C5` (stereo partly drawn), the “activity change, negative = inhibition” value is 24.6% (inactive). As for `C[C@@H]1O[C@@H](O[C@H]2C[C@@H](O)[C@]3(CO)[C@@H]4C(CC[C@]3(O)C2)[C@@]2(O)CC[C@H]([C@@H]3COC(=O)C3)[C@@]2(C)C[C@H]4O)[C@H](O)[C@H](O)[C@H]1O` (stereo partly drawn), the “activity change, negative = inhibition” value was 15% (inactive).

The values are drawn from PubChem BioAssay (NCATS).
